Screening results as filed in PubChem.
ELG1 DNA repair: ELG1-dependent DNA repair inhibition; HEK293T ELG1-luciferase reporter, luminescence, 16 h; DNA damage induced by 5-fluorouridine; Potency, µM (series often up to 46.1 µM), actives largely listed as inhibitors; hit rate 2.3% among 330,000; AID 504467; further: nearly all actives have a fitted effect of over 55% in size
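Overnight (16 hr) co-exposure of 2,000 cells/well to 5-fluorouridine and compound at 37 °C preceded detection. Luciferase was quantified via ONE-Glo luminescence; loss of signal denotes inhibition.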
KB-3-1 tox: kills parental KB-3-1 adenocarcinoma cells | AID 1347075 | hit rate 1.4% among 400,000 | Potency, µM (series often up to 46.1 µM), hits mostly cytotoxic | KB-3-1 viability, CellTiter-Glo ATP luminescence, 72 h; further: nearly all actives have a fitted effect of over 60% in size
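Here the drug-naive KB-3-1 line serves as comparator for MDR sub-line selectivity; cells received compound titrations, 72 h at 37 °C, then CellTiter-Glo readout.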
KB-V1 MDR tox: kills drug-selected multidrug resistant KB-V1 cells | Potency, µM (doses to about 46.1 µM), actives largely listed as cytotoxic | KB-V1 MDR cells viability, CellTiter-Glo, 72 h | hit rate 3.4% among 400,000 | AID 1347076; further: nearly all actives have a fitted effect of over 60% in size
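KB-V1 cells (P-gp-expressing MDR subline of KB-3-1) in phenol-red-free DMEM with 10% FBS were exposed to library compounds over a concentration series for 72 h at 37 degrees C. Viability read by CellTiter-Glo luminescence; concentration-effect curves fitted after normalization.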
MCF10A rereplic: induces DNA re-replication in MCF 10a normal breast cells; Potency, µM (doses to about 46.1 µM), usual class: activators; AID 624296; hit rate 2.9% among 350,000; MCF 10A DNA re-replication, Hoechst nuclear intensity, 48 h; further: nearly all actives have a fitted effect of over 50% in size
SW480 rerep: induces DNA re-replication in SW480 colon adenocarcinoma cells. SW480 DNA re-replication, Hoechst DNA content imaging, 48 h. Potency, µM (highest dose often 46.1 µM), actives largely listed as activators. hit rate 1.8% among 340,000. AID 624297; further: nearly all actives have a fitted effect of over 55% in size
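250 cells/well; 23 nL cpd via pin tool; 48 hr, 37 C, 5% CO2; Hoechst 40 min; imager read of total nuclear intensity, ex 405/em 500-530 nm.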
Large screens that a line does not name were inactive. An excerpt weighted towards active compounds, which were near 8.2% of everything screened. The call rests on the fitted dose curve; in most records, active means well fitted curve in the direction sought with a large enough effect; inconclusive means small, poorly fitted or top-dose-only effect, or another doubt; inactive means no such curve, though single readings can be large; an effect the other way counts as inactive or inconclusive.

CC(C)NC(=S)N/N=C1\CCCc2ccccc21	SW480 rerep inconclusive
COc1cc(C(C(=O)NC2CCCC2)N(C(=O)c2snc(C(N)=O)c2N)c2ccccc2)cc(OC)c1OC (stereo unspecified)	MCF10A rereplic inconclusive, SW480 rerep inconclusive
COc1ccc(CCN=Cc2c(C)[nH]n(-c3ccc([N+](=O)[O-])cc3)c2=O)cc1OC	none
COc1ccc(C)cc1S(=O)(=O)N1c2ccc(C)cc2C2CN(C)CCC21 (stereo unspecified)	MCF10A rereplic inconclusive
Cc1noc(C)c1C(=O)N1CCC(Cc2ccccc2)CC1	KB-V1 MDR tox 15µM
O=C(Nc1ccncc1)C1c2ccccc2Oc2ccccc21	KB-V1 MDR tox 14.6µM
CC(C)N(Cc1ccccc1)C(=O)COC(=O)c1cc(S(=O)(=O)N(C)C)ccc1N1CCCC1	ELG1 DNA repair inconclusive
Cc1cccc(-n2cc(CN3CCN(Cc4nccn4C)CC3)c(-c3cccc(F)c3)n2)c1	ELG1 DNA repair 18µM
COC(=O)c1ccc(CN2C(=O)NC(Cc3c[nH]c4ccccc34)C2=O)cc1 (stereo unspecified)	KB-V1 MDR tox 18µM
Cc1ccccc1NC(=S)N1CCN(Cc2ccccc2)CC1	none
O=C(NC(=S)N(CCc1ccccc1)CCc1ccccc1)c1ccco1	KB-3-1 tox inconclusive, KB-V1 MDR tox 6.51µM, SW480 rerep inconclusive
COCCC(=O)N1CCC(C(=O)Nc2ccc(Oc3ccccc3)nc2)CC1	ELG1 DNA repair inconclusive
CNC(=S)N1CCN(c2ccc([N+](=O)[O-])cc2)CC1	KB-V1 MDR tox inconclusive
C=CCN(CC=C)C(=S)NC(=O)c1ccc(OC)cc1	KB-V1 MDR tox 16.4µM
CCn1nc(NC(=O)COC)c2cc3cc(C)ccc3nc21	ELG1 DNA repair inconclusive, SW480 rerep 23.1µM
O=C(COCc1cc(-c2cccs2)on1)NCc1ccc(F)cc1	none (no result: ELG1 DNA repair, MCF10A rereplic, SW480 rerep)
CCc1ccc(NC(=S)NNC(=O)c2ccccc2OC(F)F)cc1	MCF10A rereplic inconclusive (no result: KB-3-1 tox, KB-V1 MDR tox)
O=C(NCc1ccco1)/C(=C\C=C\c1ccccc1)NC(=O)c1ccccc1Br	ELG1 DNA repair 23µM
CC(C)c1ccc(CN(C(=O)C2COc3ccccc3O2)C2CCS(=O)(=O)C2)cc1 (stereo unspecified)	KB-V1 MDR tox inconclusive
CCc1cccc(NC(=O)CCc2c(C)nn(-c3ccc(N4CCCCC4)nn3)c2C)c1	none
Cc1cccc(C)c1NC(=O)C(CCc1ccccc1)n1c(=O)c(-c2cc3ccccc3[nH]2)nc2ccccc21 (stereo unspecified)	KB-3-1 tox inconclusive, KB-V1 MDR tox 21µM (no result: ELG1 DNA repair, MCF10A rereplic, SW480 rerep)
CC1=NN(C(=O)c2ccncc2)C(=O)C1N=Nc1ccc2ccccc2c1 (stereo unspecified)	KB-3-1 tox inconclusive, KB-V1 MDR tox 6.5µM (no result: ELG1 DNA repair)
CCOC(=O)[C@]12CCCC=C1N(Cc1ccco1)C(=O)[C@H](CC(=O)N1CCCCC1)C2	none (no result: ELG1 DNA repair, MCF10A rereplic, SW480 rerep)
COc1ccc(CCNC(=O)/C=C/c2ccc(S(=O)(=O)N3CCOCC3)cc2)cc1	SW480 rerep 4.1µM
CC(=O)Nc1cccc(NC(=O)CSc2nnc3ccc(-c4cccnc4)nn23)c1	none
COc1ccc(C(=O)Nc2sc3c(c2C#N)CCN(C(C)=O)C3)cc1	KB-3-1 tox 8.2µM, KB-V1 MDR tox inconclusive, MCF10A rereplic 23µM, SW480 rerep 23µM
Cc1cccc(OCCN2CSC(=S)N(C)C2)c1	KB-3-1 tox 8.2µM, KB-V1 MDR tox 10µM, MCF10A rereplic 5.8µM, SW480 rerep inconclusive
COc1ccc(-c2c(C)nn(Cc3ccccc3)c2N)cc1	KB-V1 MDR tox 20.6µM
CC/C(=N\NC(=O)c1c[nH]c2ccccc12)c1cccs1	ELG1 DNA repair inconclusive, KB-V1 MDR tox 16µM
CN(C)CCN1CCN(C2CN(Cc3cn(Cc4ccc(Cl)cc4)nn3)S(=O)(=O)C2)CC1 (stereo unspecified)	none (no result: ELG1 DNA repair, MCF10A rereplic, SW480 rerep)
CCCCNc1c(-c2cccnc2)nc2nc(C)cc(C)n12	KB-V1 MDR tox inconclusive (no result: ELG1 DNA repair, MCF10A rereplic, SW480 rerep)
Cc1cccc(C)c1NC(=O)CN(C)CC(=O)Nc1ccccc1Oc1ccccc1	ELG1 DNA repair 11.6µM, KB-V1 MDR tox inconclusive, MCF10A rereplic inconclusive
Cc1c(C(=O)N/N=C/c2ccc(Cl)cc2)[nH]c2ccc(Cl)cc12	KB-3-1 tox 1µM, KB-V1 MDR tox inconclusive, MCF10A rereplic inconclusive, SW480 rerep 2.1µM
COc1cccc(C=NNC(=O)C(C)SC(C)C(=O)NN=Cc2cccc(OC)c2)c1 (stereo unspecified)	none (no result: ELG1 DNA repair)
Cc1cccc(NC(=S)N/N=C/c2c[nH]c3ccccc23)c1	KB-3-1 tox 12µM, KB-V1 MDR tox inconclusive, MCF10A rereplic 1.8µM, SW480 rerep 12µM
COc1ccc(-n2c(C)nc3c(cnn3-c3ccc(C)cc3)c2=O)cc1	ELG1 DNA repair inconclusive, MCF10A rereplic inconclusive
COCc1c(C(=O)N2CCc3ccccc32)oc2ccccc12	MCF10A rereplic inconclusive
COc1cc(C(=O)N2CCN(c3cc(Cl)ccc3Cl)CC2)cc(OC)c1OC	KB-3-1 tox 0.33µM, KB-V1 MDR tox inconclusive, MCF10A rereplic inconclusive, SW480 rerep 1.2µM
O=C(O)CCc1nn2c3ccccc3nc2n(Cc2ccccc2)c1=O	ELG1 DNA repair inconclusive
CCN(CC)C(=O)CSc1nc2ccc(NC(=O)CSc3nccn3C)cc2s1	ELG1 DNA repair 21µM, KB-V1 MDR tox inconclusive
CCC12CN(C(=O)c3ccc(C)cc3)CC(CC)(CN(C(=O)c3ccc(C)cc3)C1)C2=O	KB-V1 MDR tox 5.2µM, SW480 rerep inconclusive
